Screens as filed in PubChem.
Lassa entry inh – Lassa virus entry inhibition | 300,000 tested, 1.2% active | Potency, µM (doses to about 37.9 µM), hits mostly inhibitors | AID 540256 | Lassa virus pseudotype entry inhibition, cell reporter; calls by dose curve; tested in HEK293 cells; also: nearly all actives have a fitted effect of over 50% in size
HCMV antiviral – human cytomegalovirus inhibition; HFF cells, HCMV-luciferase reporter, 72 h; active compounds read low; activity change, negative = inhibition, % at 57.5 µM; 410,000 tested, 4.5% active; AID 1259415; in the data active = activity change below about -60%; inconclusive = no clear call, values can overlap the other calls; inactive = above about -39%
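Two-dose cell screen: HFF monolayers treated with compounds and infected with luciferase-expressing HCMV at 1 PFU/cell, 72 h at 37C, then lysed for luciferase measurement.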
FMDV antiviral – blocks foot and mouth disease virus | FMDV antiviral cell-based qHTS | 410,000 tested, 1.2% active | Potency, µM (highest dose often 57.9 µM), usual class: inhibitors; calls by dose curve; tested in HEK293T cells; also: read-out not given here; nearly all actives have a fitted effect of over 45% in size
HCV inh – blocks hepatitis C virus; Huh7.5.1 HCVcc-Cre infection, luciferase reporter, 44 h; Potency, µM (titrated, usually from 41.8 µM), most hits filed as inhibitors; 340,000 tested, 3.4% active; AID 651820; active = well fitted inhibition curve with a large enough effect; inconclusive = small, poorly fitted or top-dose-only effect, or another doubt; inactive = no such curve, though single readings can be large or run the other way
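Compounds are dispensed onto cells plated 4 h earlier at 1,000 per well, with HCVcc-Cre virus (about 0.5 moi) added next. Following 44 h of culture, luminescent signal is measured for 15 sec after 15 min with substrate at room temperature.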
Marburg entry inh – Marburg virus entry inhibition; Marburg virus pseudotyped entry inhibition, cell reporter; Potency, µM (series often up to 37.8 µM), most hits filed as inhibitors; 300,000 tested, 1.8% active; AID 540276; calls by dose curve; tested in HEK293 cells
Each line names hits and unclear results; the compound was inactive in the other large screens. Sampled rows, rich in hits. Any-hit rate of the full collection: about 7.9%.

O=C(CSc1ccc(Cl)cc1)Nc1cccc(-c2nc3ncccc3o2)c1	Lassa entry inh inconclusive, FMDV antiviral 14µM, Marburg entry inh inconclusive
COc1cccc(C(=O)C2CCCN(Cc3cccn3-c3ccccn3)C2)c1 (configuration not stated)	Lassa entry inh inconclusive, HCMV antiviral -63, Marburg entry inh inconclusive
COC[C@H]1O[C@@H](c2c(OC)cc(OC)cc2OC)[C@H](OC)[C@@H](OC)[C@H]1OC	none (no result: Lassa entry inh, HCMV antiviral, FMDV antiviral, HCV inh)
O=c1ccn([C@@H]2O[C@H](CNCc3cccn3-c3ccncc3)[C@@H](O)[C@H]2O)c(=O)[nH]1	none (no result: Lassa entry inh, HCV inh, Marburg entry inh)
COc1ccc(OC)c(NC(=O)c2nc(S(=O)(=O)Cc3ccc(F)cc3)ncc2Cl)c1	Lassa entry inh inconclusive, HCMV antiviral -97, FMDV antiviral 22µM, Marburg entry inh inconclusive (no result: HCV inh)
Cc1sc2ccccc2c1CC1=NCCN1	FMDV antiviral inconclusive, HCV inh 3.2µM, Marburg entry inh inconclusive
COc1ccc2oc(C(=O)N3CCN(S(=O)(=O)c4cccc([N+](=O)[O-])c4)CC3)c(C)c2c1	HCMV antiviral -67.1, Marburg entry inh inconclusive
COC(=O)[C@@H](CC(C)C)N(Cc1ccccc1)S(=O)(=O)N(Cc1ccccc1)[C@@H](CC(C)C)C(=O)OC	HCMV antiviral inconclusive, FMDV antiviral inconclusive (no result: Lassa entry inh, Marburg entry inh)
c1ccc(-c2ccccc2-c2nc(-c3cccnc3)no2)cc1	HCV inh 11µM, Marburg entry inh inconclusive
COc1ccc(C(=O)CSc2nc(C(C)(C)C)nc3ccccc23)cc1	HCMV antiviral inconclusive, FMDV antiviral inconclusive, HCV inh 4µM (no result: Lassa entry inh, Marburg entry inh)
COc1ccc(OCc2cc(C(=O)N3C[C@@H](C)O[C@@H](C)C3)no2)c(Cl)c1	Marburg entry inh inconclusive
COc1ccc(C(CNC(=S)NCc2ccccc2)N2CCCC2)cc1 (configuration not stated)	Lassa entry inh inconclusive, Marburg entry inh inconclusive
CS(=O)(=O)Nc1cccc(-c2nc(N3CCOCC3)c3ccccc3n2)c1	none (no result: Lassa entry inh, HCMV antiviral, HCV inh, Marburg entry inh)
N#Cc1cc(-c2ccccc2)cn(Cc2c(Cl)cccc2Cl)c1=O	HCMV antiviral inconclusive
CCOC(=O)C(NC(=O)c1ccccc1F)(Nc1cc(C)on1)C(F)(F)F (configuration not stated)	HCMV antiviral -94
COc1ccc(NC(=O)CNC(=O)Cc2cccc3ccccc23)cc1	none (no result: Lassa entry inh, Marburg entry inh)
Cc1ccc(S(=O)(=O)NCC(=O)OCC(=O)N2CC(C)OC(C)C2)cc1 (configuration not stated)	none (no result: Lassa entry inh, Marburg entry inh)
Cc1nc(SCC(=O)Nc2ccc(S(=O)(=O)N3CCOCC3)cc2)c2c(C)c(C)sc2n1	Lassa entry inh 1.1µM, HCV inh 7.1µM, Marburg entry inh inconclusive
NS(=O)(=O)c1ccc(CCNC(=O)c2ccc3nc(CCc4ccccc4)oc3c2)cc1	none (no result: HCV inh, Marburg entry inh)
Nc1ccc(C(=O)Nc2cccc3ncccc23)cc1	none (no result: Lassa entry inh, Marburg entry inh)
CSc1ccc(S(=O)(=O)Nc2ccc3c4c(cccc24)CC3)cc1	HCMV antiviral -81.6, HCV inh inconclusive, Marburg entry inh inconclusive
Cc1ccc(-c2c(C#N)c(N)n3c(nc4ccccc43)c2C#N)cc1	Lassa entry inh inconclusive, HCMV antiviral -72.3, FMDV antiviral inconclusive, HCV inh inconclusive, Marburg entry inh inconclusive
OCCNCCCOc1ccc(Cl)cc1Br	Marburg entry inh 21µM
CCOc1ccc(NC(=O)CN(C)C(=O)c2ccccc2OCc2cccc(C)c2)cc1OCC	Lassa entry inh inconclusive, HCV inh 10µM, Marburg entry inh inconclusive
C=C(Cl)CSC(=S)N(CC)CC	none (no result: Lassa entry inh)
O=C1CN(/N=C/c2ccc(-c3ccc([N+](=O)[O-])cc3)o2)C(=O)N1	none (no result: Lassa entry inh, HCMV antiviral, HCV inh)
Cc1cc(C(=O)CN2C(=O)CN(C)C2=O)c(C)n1-c1cccc(S(=O)(=O)N2CCOCC2)c1	HCV inh inconclusive (no result: Lassa entry inh, Marburg entry inh)
CCn1cc(C(=O)NCCCOC)c(=O)c2cc(S(=O)(=O)N3CCc4ccccc4C3)ccc21	none (no result: HCV inh)
Cc1ccc(Sc2ccc(NC(=O)CCl)cc2)cc1C	Lassa entry inh inconclusive, FMDV antiviral 28.2µM, HCV inh inconclusive, Marburg entry inh inconclusive
Cc1ccc(NC(=O)/C=C\C(=O)N(c2ccc(C(C)C)cc2)C(C(=O)NCc2ccco2)c2ccc(Cl)cc2)cc1 (configuration not stated)	Lassa entry inh inconclusive, HCMV antiviral -76 (no result: HCV inh, Marburg entry inh)
c1ccc(CCc2nc(-c3cccnc3)no2)cc1	HCV inh 11µM
COc1ccc(OC)c2sc(N(CCN(C)C)C(=O)/C=C/c3cccs3)nc12	Lassa entry inh inconclusive, HCMV antiviral -85, HCV inh inconclusive, Marburg entry inh inconclusive
COc1cc2c(cc1OC)C(c1cc3ccccc3oc1=O)=NC(C)(C)C2	HCMV antiviral -97.8, HCV inh inconclusive
